Measurements taken from the supplement of paper PMC11402862.

Test system: PPARalpha LBD (GAL4 fusion)
Assay: luciferase reporter transactivation, fold of solvent control; higher = stronger receptor activation
Conditions: HEK293T, exposure time: 24 h
Description: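 HEK293T cells were transiently transfected with a GAL4-DBD fused to the ligand-binding domain of a human nuclear receptor (PPARα, PPARγ, PPARδ, FXR, LXRα, PXR, RARα or CAR), the GAL4-(UAS)5-TK firefly luciferase reporter and a Renilla luciferase normalisation plasmid. Cells were exposed to compound for 24 h in 0.5% DMSO. Firefly/Renilla luciferase was expressed as fold of the solvent control (=1). Values are the mean of 2-3 biological replicates; receptor agonists were used as positive controls.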

| Compound | luciferase reporter transactivation (concentration: 1 µM) | luciferase reporter transactivation (concentration: 5 µM) | luciferase reporter transactivation (concentration: 10 µM) | luciferase reporter transactivation (concentration: 25 µM) | luciferase reporter transactivation (concentration: 50 µM) | luciferase reporter transactivation (concentration: 100 µM) | luciferase reporter transactivation (concentration: 250 µM) | luciferase reporter transactivation (concentration: 500 µM) |
| --- | --- | --- | --- | --- | --- | --- | --- | --- |
| O=S(=O)(O)CCC(F)(F)C(F)(F)C(F)(F)C(F)(F)C(F)(F)C(F)(F)C(F)(F)C(F)(F)F [8:2 fluorotelomer sulfonic acid] | 1.07 | 1.09 | 1.18 | 1.29 | 1.33 | 1.97 | 1.6 | 1.31 |
| OCCC(F)(F)C(F)(F)C(F)(F)C(F)(F)C(F)(F)C(F)(F)F [6:2 fluorotelomer alcohol] | 0.709 | 0.741 | 0.818 | 0.925 | 0.748 | 0.765 | 0.656 | 0.825 |
| O=S(=O)(O)CCC(F)(F)C(F)(F)C(F)(F)C(F)(F)C(F)(F)C(F)(F)F [6:2 fluorotelomer sulfonic acid] | 1.06 | 0.983 | 1.08 | 1.08 | 1.13 | 1.78 | – | – |
| O=C(O)C(F)(F)C(F)(F)C(F)(F)C(F)(F)F [perfluoropentanoic acid] | 1.14 | 1.05 | 1.12 | 1.18 | 1.15 | 1.31 | 1.35 | 1.58 |
| CC(C)(Sc1ccc(CCN(CCCCC2CCCCC2)C(=O)NC2CCCCC2)cc1)C(=O)O | 46 | – | – | – | – | – | – | – |
